# The full list was thinned out, with hits kept by preference.
# VCAM1 pot – potentiators of TNFa-induced VCAM1 expression, primary screen, imaging, HUVEC, TNFa stimulus, immunofluorescence | HUVEC TNFa-stimulated VCAM-1 immunofluorescence, high-content imaging; scaled per plate to unstimulated/TNFa-only wells | activation, % at 2 µM | actives 0.19% (n = 93,000);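 active = activation above the screen mean plus 3 SD, with well images confirming the hit on visual review, cut at about 28% in these data, passing the limit was not always enough; inconclusive = activation above that limit but images do not confirm it; inactive = activation not above that limit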;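 also: signal is the number of cytoplasmic VCAM-1 stained grains per positive cell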
# VCAM1 pot conf – potentiators of TNFa-induced VCAM1 expression, confirmation, imaging, HUVEC, triplicate retest. shares compounds with VCAM1 pot. HUVEC TNFa-stimulated VCAM-1 immunofluorescence imaging. activation, % at 2 µM. 230 tested, under 10 active. AID 1034, 2008;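 active = activation above 30% in triplicate retests at 2 µM, then confirmed by visual review of the well images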;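 also: scaled per plate between unstimulated and TNFa-stimulated DMSO control wells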
# Active calls of the source: *; u = inconclusive.
SMILES,VCAM1 pot,others
NC(=O)c1ccccc1OCCOCCOCCOc1ccccc1C(N)=O,18,
CCc1nc(SCC(=O)c2cccs2)c2oc3ccccc3c2n1,28*,VCAM1 pot conf=-14
Cc1ccccc1OCCNc1ccc(C(F)(F)F)cc1[N+](=O)[O-],-4,
Cc1cc(C)c(C(N)=O)c(Nc2cccc3ccccc23)n1,-1,
CC(C)(CO)NC(=O)CCCOc1ccc(Cl)cc1Cl,-93,
COC(=O)c1c(NC(=O)CSc2nnc(-c3cccnc3)n2Cc2ccco2)sc(C)c1C,7,
Cc1cc(C(=O)CN2C(=O)c3ccccc3C2=O)c(C)n1C1CC1,129*,VCAM1 pot conf=-14
CCOc1cc2[nH]c(=S)n(CCCC(=O)NCc3ccco3)c(=O)c2cc1OCC,-2,
OC(CN1C2=NCCN2c2ccccc21)c1ccc2c(c1)OCO2 (stereo unspecified),-6,
O=C(NCC1COc2ccccc2O1)c1cc2ccccc2o1 (stereo unspecified),-16,
COc1ccc(NS(=O)(=O)c2cc(C)ccc2NC(=O)c2cc(C)oc2C)cc1,-44,
Nc1nonc1-n1nnc(C(=O)O)c1-c1cccs1,-18,
CC(=O)c1c(C)cc(C)c(CSc2nnc(-c3ccco3)o2)c1C,16,
Cc1ccnc(NC(=O)c2ccc(COc3ccc(Cl)cc3)o2)c1,3,
COc1ccc(C(=O)Nc2nc3ccccc3[nH]2)cc1OC,-7,
CCOC(=O)c1ccc(Nc2c(CC)c(C)nc3ncnn23)cc1,u,VCAM1 pot conf=-8
CC1CCCC(N2CCN(C(=O)c3cccc(F)c3)CC2)C1 (stereo unspecified),10,
N#Cc1ccccc1Sc1ccccc1C(=O)Nc1ccccc1,1,
CCOc1ccc(S(=O)(=O)N(CC(=O)N/N=C/c2cccs2)c2ccc(C)cc2)cc1,9,
CCOc1ccc2sc(NS(=O)(=O)c3ccc(OC)c(OC)c3)nc2c1,61*,VCAM1 pot conf=-18
O=C(CC1NC2CCCCC2NC1=O)Nc1cccc(C(F)(F)F)c1 (stereo unspecified),-1,
COc1cccc(-c2nc(=S)c3c(n2CCCO)CCCC3)c1,18,
C=CCn1c(COc2ccc3c(c2)CCCC3)nnc1SCC(=O)Nc1cccc(SC)c1,3,
CC1(C)C(c2cccs2)=[N+]([O-])C2(CCCCC/C2=N\NC(N)=O)N1O (stereo unspecified),15,
CCOC(=O)c1c(NC(=O)OC)sc(C(=O)N(CC)CC)c1C,0,
SMILES,VCAM1 pot,others
CCSc1nc2ccccc2n1C(=O)/C=C\c1ccc(OC)c(OC)c1,-94,
CCN1CCN(C(c2cc(OC)c(OC)c(OC)c2)c2nnnn2C(C)C)CC1 (stereo unspecified),-3,
Cc1cccc(Cn2c(C(=O)OC(C)C)cc3c2ccn3C)c1,-13,
COc1ccc(S(=O)(=O)N(C)CC(=O)NCc2cccnc2)cc1Cl,-1,
CCOC(=O)c1cc2nc(Nc3ccc(OC)cc3)sc2s1,29,
Fc1ccccc1/C=C1\CCCC2=C1Nc1nnnn1C2c1ccccc1F (stereo unspecified),-5,
FC(F)(F)c1cc(-c2ccc3c(c2)OCO3)nc(NCc2ccco2)n1,-78,
O=C(Nc1cnn(C23CC4CC(CC(C4)C2)C3)c1)c1cnn2c(C(F)(F)F)cc(-c3ccco3)nc12,-8,
Cc1ccc(C(=O)Nc2c(-c3cccs3)c(=O)c3ccccc3n2C)cc1,-3,
CCOc1ccccc1N1CCN(C(=O)c2cccc(-c3ccc(O)cc3)c2)CC1,-44,
O=C(CN1C(=O)c2ccccc2C1=O)Nc1ccc(-c2nc3ccccc3o2)cc1,29,
O=C(Cn1cc(C(=O)c2ccco2)c2ccccc21)NCc1ccco1,-10,
CC(NC(=O)C1CCCN(C(=O)N(C)C)C1)c1ccccc1 (stereo unspecified),66*,VCAM1 pot conf=-36
CCOc1ccc(N2C(=O)CSC2c2ccncc2)cc1 (stereo unspecified),-91,
CC(=O)OCc1nc2sc3c(c2c(=O)[nH]1)CCCC3,-1,
Clc1ccc(CSc2cc3c(nn2)-c2ccccc2CC3)cc1,-10,
Cc1c(Cl)cccc1-n1ccnc1SCC(=O)O,-94,
COc1ccc(N2C(=O)CC(n3c(CCCCO)nc4ccccc43)C2=O)cc1 (stereo unspecified),1,
O=c1[nH]nnc2sc3c(c12)CCCC3,-44,
CCOc1ccccc1C(=O)N1CCC(n2nnc3cc(C(F)(F)F)ccc32)CC1,0,
CCCn1nnc(NC(=O)COc2ccc(C3CCCCC3)cc2)n1,68*,VCAM1 pot conf=-14
CCOC(=O)c1ccc(NC(=O)CC2SC(=NC)N(C)C2=O)cc1 (stereo unspecified),-18,
COc1ccc(-c2nc(C#N)c(NCc3cccnc3)o2)cc1OC,4,
Cc1nc2ccccc2n1CCCOc1ccccc1,-62,
N#CC1=C(N)OC2=C(C(=O)CCC2)C1C1C=CCCC1 (stereo unspecified),2,
SMILES,VCAM1 pot,others
CCOC(=O)c1ccc(-n2c(=S)sc3c(=O)[nH]c(C)nc32)cc1,-87,
COc1ccc(NC(=O)c2ccc(CN3CCN(c4ccccc4)CC3)cc2)cc1OC,u,VCAM1 pot conf=-7
O=C(/C=C/NNC(=O)c1ccccc1)c1ccc(Br)cc1,-8,
CC(=O)N(Cc1ccccc1)c1ncc2c(n1)c(=O)c(C#N)c1ccccn12,-10,
Cc1onc(-c2ccccc2Cl)c1C(=O)Nc1sc2c(c1C(N)=O)CCC(C)C2 (stereo unspecified),6,
O=C(Nc1ccc(-c2nc3ccccc3o2)cc1)c1ccc2c(c1)OCO2,u,VCAM1 pot conf=-16
CCOC(=O)N1CCC(NC(=O)c2ccc(OC)c(CN3CC(=O)N4CCCC4C3=O)c2)CC1 (stereo unspecified),-22,
CC(=O)Oc1oc(-c2ccccc2)nc1/C=N/c1ccccn1,89*,VCAM1 pot conf=-4
CCNC(=O)C1CC(=O)N(Cc2ccc3c(c2)OCO3)C(=Nc2ccc(OCC)cc2)S1 (stereo unspecified),-5,
O=C(Nc1ccccc1)N1CCCc2ccccc21,10,
COc1ccc(OC)c(-n2c(C)ccc2-c2ccc(S(C)(=O)=O)cc2)c1,-4,
O=C(Nc1ccccc1)N(CCN1CCOCC1)Cc1ccccc1F,10,
O=C(COc1ccc(S(=O)(=O)N2CCCCC2)cc1)NC1CCCCC1,-4,
COc1cc(OC)cc(C(=O)N2CCN(C(=O)c3ccc(OC)c(OC)c3)CC2)c1,-2,
COc1cccc(-c2ccc(-c3noc(-c4cccs4)n3)c(OC)n2)c1,1,
O=C1CSC(c2ccccn2)N1c1ccccc1 (stereo unspecified),34*,VCAM1 pot conf=-16
c1ccc2cc(OCc3nc4ccccc4[nH]3)ccc2c1,66*,VCAM1 pot conf=-4
Cc1ccc(S(=O)(=O)CCc2nc3ccccc3s2)cc1C,8,
C=CCn1c(CCNC(=O)c2ccccc2F)nnc1SCC(=O)Nc1nc(C)cs1,-9,
CC(C)(C)NC(=O)NC(=O)COC(=O)c1cc(=O)[nH]c2ccccc12,-8,
CCN(C(=O)CSc1nc2ccccc2n1CCc1ccccc1)C1CCS(=O)(=O)C1 (stereo unspecified),0,
CCOC(=O)C1=NN(c2ccc(Cl)cc2)C(c2ccccc2)CC1=O (stereo unspecified),-26,
O=C(CN1CCN(C(=O)c2ccccc2)CC1)Nc1ccc(Br)cn1,1,
NC(=O)c1cccc(S(=O)(=O)N2CC(c3ccccc3)CC2=O)c1 (stereo unspecified),-1,
CN(C)C(=O)Cn1c(SCC(=O)NC2CCCCC2)nc2ccccc21,1,
COc1ccc(C2C=C(c3cccs3)Nc3nc(CCCO)nn32)cc1 (stereo unspecified),-7,
